Laboratory results from ChEMBL document CHEMBL3433997, “St. Jude Leishmania screening dataset” (2016).

Biological target: Solute carrier family 2, facilitated glucose transporter member 1 (Homo sapiens) (UniProt P11166)
Assay: ST_JUDE_LEISH: Cytotoxicity at 2uM final concentration against transgenic Leishmania Mexicana promastigotes LmGLUT1 that are glucose transport deficient and complemented with the human glucose transporter GLUT1. Activity is measured by DNA content using SYBR green in vitro
Assay type: functional

Solute carrier family 2, facilitated glucose transporter member 1 (Homo sapiens), sequence (P11166 whole entry): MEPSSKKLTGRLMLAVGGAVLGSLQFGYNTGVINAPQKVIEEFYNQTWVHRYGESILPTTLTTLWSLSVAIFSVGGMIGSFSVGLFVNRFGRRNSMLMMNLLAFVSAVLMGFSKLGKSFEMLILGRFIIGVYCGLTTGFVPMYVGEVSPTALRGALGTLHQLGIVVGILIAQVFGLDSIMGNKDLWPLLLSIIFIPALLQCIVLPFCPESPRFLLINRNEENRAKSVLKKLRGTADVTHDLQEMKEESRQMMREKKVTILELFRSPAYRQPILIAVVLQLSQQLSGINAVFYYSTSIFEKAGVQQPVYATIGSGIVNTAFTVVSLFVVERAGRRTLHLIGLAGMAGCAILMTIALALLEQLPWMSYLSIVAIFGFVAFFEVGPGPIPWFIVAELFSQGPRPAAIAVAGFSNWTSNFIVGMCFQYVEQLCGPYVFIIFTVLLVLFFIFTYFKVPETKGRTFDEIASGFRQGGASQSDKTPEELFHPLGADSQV

For CC1CC1C(=O)NC1CCN(CC2(c3ccccc3)CCCCC2)CC1 (stereo not given), which inhibition is on record?
The inhibition was 0.87%.

O=C(CCn1c2ccccc2c2ccccc21)NN=Cc1ccco1 was tested. Which inhibition did it give?
The inhibition was 7.25%.

CCN1CCC(N(Cc2ccc(-c3ccc(Cl)cc3)cc2)C(=O)Cn2c(CCc3cccc(F)c3F)cc(=O)c3ccccc32)CC1 was tested. Which inhibition did it give?
The inhibition was 9.18%.

Which inhibition does the source give for CCOc1cc(C(C)C)ccc1N1CCN(CCCCNC(=O)c2ccc(NC(=O)c3ccc(Cl)cc3)cc2)CC1 here?
Its inhibition is 4.38%.

O=C(N[C@@H](CC1CCCCC1)C(=O)NCCN1CCOCC1)c1ccc(O)c(-c2ccc(Cl)c(Cl)c2)c1 was tested. Which inhibition did it give?
The inhibition was -0.52%.

With CC(=O)Nc1ccc(CN(Cc2ccc(OC(C)(C)C)cc2)Cc2ccc3c(c2)OCCO3)cc1 as the compound, how does the inhibition read?
The inhibition was 7.25%.

COc1ccc2nccc(N3CCC(SCCNCc4ccc5c(n4)NC(=O)CO5)C3)c2n1 (stereo not given) was tested. Which inhibition did it give?
The inhibition was 0.4%.

How did the inhibition turn out when O=C(COc1cnc2ccccc2n1)Nc1ccccc1Sc1ccc(Cl)cc1 was run?
The inhibition was 4.91%.

How did the inhibition turn out when COc1ccc(CCNCCCCCCNCCc2ccccc2Cl)cc1OC was run?
Its inhibition is 1.25%.

How did the inhibition turn out when COc1ccc2nccc([C@@H](O)CN3CCC(NCc4cc5oc(=O)n(C)c5cc4F)CC3)c2c1 was run?
Its inhibition is 0.9%.

How did the inhibition turn out when CCOc1cc(C(=O)Nc2cccnc2)cc(Br)c1OCCC(C)C was run?
The inhibition was 1.25%.

Which inhibition does the source give for COC(=O)c1cccc(N2CCN(CCCNC(=O)/C(=C/C=C/c3cc4cc(Cl)c(Cl)cc4[nH]3)OC)CC2)c1 here?
Its inhibition is 2.24%.

For Cc1cc(-c2ccc(CN3Cc4ccccc4C3)cc2)ccc1S(=O)(=O)NCCN1CCCC1, which inhibition is on record?
Its inhibition is 40.3%.

With COc1nc2c(CCN3CCC(NCc4ccc5c(c4)NC(=O)CO5)CC3)c(Cl)cnc2cc1F as the compound, how does the inhibition read?
The inhibition was 3.07%.

For O=C(Nc1cccc(F)c1)N[C@H]1CCN(CCCCCNC(=O)C2CC2c2ccc(Cl)c(Cl)c2)C1 (stereo not given in full), which inhibition is on record?
Its inhibition is 4.75%.
